target: ETS1; assay: pooled miR-30 sensor sort-seq; sequence = guide strand; details: shRNA
Note: reference of the scale not given here.

Sequence	sensor-assay potency score (higher = more potent)
AAGACTGACAGGATTTATCAGT	-0.516
TTTGATAGCAAAGTAGTCATTC	-0.303
TTTCACATCCTCTTTCTGCAGG	-0.259
TAGAGTGATAGGTAAATAGTTC	-0.916
TAGTCCTCTGAGTCGAAGCTGT	-0.809
ATCTGCACATTCCATATCCGGG	-1.42

target: EYA3; assay: as above; details: shRNA

Sequence	sensor-assay potency score (higher = more potent)
TTTGGTAGCACTATAGATGTTC	0.549
TAGTCCATATAGGAGAACCTTG	-1.31
TTGAGTCTGCTGTAGTGTCTGG	-0.331
TTGCTAGTCATGTTTTTCCTGG	-0.514
TTCTAATTCACTGTCTTGGGAA	-0.169
TTTAATGCAGTTCCTAACCAGG	-1.16
TTTTCCTGGACTGATCATCAGT	-0.683
TTAGTCTGACCTGTGACTCCAA	-0.459
TTGACTTATAGTTTGCTCTCCT	0.627
TAGATTTCTCTCACTTTCCGGT	0.197
TAGTGTCTGGTATTGAGTCTGT	-0.308
TTAATCTCTGCAGTGCTTCCTT	0.585
TTGTGAGGTATAATCATTGGAT	-0.583
TATAATCATTGGATGAGCGAGG	-0.793
TTGCTCTCCTGATTCCTGCATC	-0.293
TTCTGCTCTTAATCTCTGCAGT	-0.462
TAGTCTGACCTGTGACTCCAAA	-0.964
TCTGGTATTGAGTCTGTCCAGG	-0.468
TAATCCTGGTTTGAGATGCTGG	-0.375
TTTCTTCCATTGTTAAACCTGA	-0.4
ATCACTGTTAGTCTGACCTGTG	0.133
TAGTTTGCTCTCCTGATTCCTG	-0.14
TTTACTTGGTGTAGTCTGGGAC	-0.478

target: F2R; assay: as above; details: shRNA

Sequence	sensor-assay potency score (higher = more potent)
TTCCTGAGAAGAAATGACCGGG	0.496
AAACACTAGAACTTCTACGCAC	0.254
TTATTGATGGAGACTAATCTGT	-0.475
TAAACTTTTCTTTTTAACCTCC	0.474
TAATAGCTGATCTTAAAGGGGA	-0.239
TAGTACTAAGTCTTACCTCTTA	-0.241
TAATAACTTAAACCTTGCCGTC	-1.01
ACAAACAGCACATCTGCCGTGG	-0.289
TTAATAACTTAAACCTTGCCGT	0.203
TACACCACAGCCAGAAACCGGT	-0.606
TTGGCTTATGTGTACAGTGTGT	-0.314

— the OligoGym collection
